Data on one compound can be found in ChEMBL document CHEMBL1961873, “Compounds: GSK PKIS; Assays: Nanosyn kinase panel” (2012).

Each structure is given as a SMILES string.

For assay [1], the target named is Sphingosine kinase 1 (Homo sapiens) (UniProt Q9NYA1). As to conditions: at 1 µM.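 Also: mean SPHK1 inhibition value reported from the GSK PKIS kinase panel screen.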
In assay [2] the target is T1, Sphingosine kinase 2 (Homo sapiens) (UniProt Q9NRA0).
T1 sequence (whole entry): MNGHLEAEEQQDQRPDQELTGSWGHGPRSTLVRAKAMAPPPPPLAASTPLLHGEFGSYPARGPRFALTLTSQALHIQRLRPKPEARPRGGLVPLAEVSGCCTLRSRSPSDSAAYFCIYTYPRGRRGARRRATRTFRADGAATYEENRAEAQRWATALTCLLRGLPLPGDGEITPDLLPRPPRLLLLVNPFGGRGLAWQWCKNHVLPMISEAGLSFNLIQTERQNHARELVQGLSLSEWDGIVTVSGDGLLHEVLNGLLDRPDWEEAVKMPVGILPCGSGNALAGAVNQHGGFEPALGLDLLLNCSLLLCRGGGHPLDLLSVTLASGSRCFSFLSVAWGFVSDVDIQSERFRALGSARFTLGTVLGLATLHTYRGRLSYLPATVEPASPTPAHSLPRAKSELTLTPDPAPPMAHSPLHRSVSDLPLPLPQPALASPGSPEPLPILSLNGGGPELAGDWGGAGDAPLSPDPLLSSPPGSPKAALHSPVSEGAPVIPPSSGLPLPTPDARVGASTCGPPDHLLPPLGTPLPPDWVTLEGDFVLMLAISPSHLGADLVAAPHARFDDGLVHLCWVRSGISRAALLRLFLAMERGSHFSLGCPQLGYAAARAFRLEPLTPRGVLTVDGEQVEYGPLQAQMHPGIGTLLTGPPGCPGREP
As to conditions: at 0.1 µM.

Assay [3] concerns the target T1, Sphingosine kinase 2 (Homo sapiens). As to conditions: at 1 µM.
Assay [4] addresses Casein kinase II subunit alpha (Homo sapiens) (UniProt P68400). Conditions: at 0.1 µM.
For assay [5] the target is unchanged. As to conditions: at 1 µM.
Assay [6] concerns the target T2, Inhibitor of nuclear factor kappa-B kinase subunit alpha (Homo sapiens) (UniProt O15111).
T2 sequence (whole entry): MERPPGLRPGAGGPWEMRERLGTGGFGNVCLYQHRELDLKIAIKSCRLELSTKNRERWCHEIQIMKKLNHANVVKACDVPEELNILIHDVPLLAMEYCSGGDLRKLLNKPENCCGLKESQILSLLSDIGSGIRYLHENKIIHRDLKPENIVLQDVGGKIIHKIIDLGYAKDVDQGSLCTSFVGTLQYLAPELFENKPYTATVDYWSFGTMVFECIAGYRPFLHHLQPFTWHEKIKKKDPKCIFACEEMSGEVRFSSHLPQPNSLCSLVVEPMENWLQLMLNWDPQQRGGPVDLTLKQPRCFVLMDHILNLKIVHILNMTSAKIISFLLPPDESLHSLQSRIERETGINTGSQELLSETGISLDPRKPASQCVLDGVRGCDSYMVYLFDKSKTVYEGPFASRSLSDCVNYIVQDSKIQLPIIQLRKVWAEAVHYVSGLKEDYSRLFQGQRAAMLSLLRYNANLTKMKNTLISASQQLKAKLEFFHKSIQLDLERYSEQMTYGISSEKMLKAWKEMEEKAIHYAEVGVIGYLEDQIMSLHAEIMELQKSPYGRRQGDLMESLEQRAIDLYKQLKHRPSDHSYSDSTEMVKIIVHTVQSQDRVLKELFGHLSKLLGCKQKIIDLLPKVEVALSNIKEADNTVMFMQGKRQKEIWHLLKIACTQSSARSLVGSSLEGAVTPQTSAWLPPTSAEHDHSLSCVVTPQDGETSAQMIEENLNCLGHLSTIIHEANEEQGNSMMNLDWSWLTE
As to conditions: at 0.1 µM.

Assay [7] addresses T2, Inhibitor of nuclear factor kappa-B kinase subunit alpha (Homo sapiens). As to conditions: at 1 µM.
The target of assay [8] is T3, Inhibitor of nuclear factor kappa-B kinase subunit beta (Homo sapiens) (UniProt O14920).
T3 sequence (whole entry): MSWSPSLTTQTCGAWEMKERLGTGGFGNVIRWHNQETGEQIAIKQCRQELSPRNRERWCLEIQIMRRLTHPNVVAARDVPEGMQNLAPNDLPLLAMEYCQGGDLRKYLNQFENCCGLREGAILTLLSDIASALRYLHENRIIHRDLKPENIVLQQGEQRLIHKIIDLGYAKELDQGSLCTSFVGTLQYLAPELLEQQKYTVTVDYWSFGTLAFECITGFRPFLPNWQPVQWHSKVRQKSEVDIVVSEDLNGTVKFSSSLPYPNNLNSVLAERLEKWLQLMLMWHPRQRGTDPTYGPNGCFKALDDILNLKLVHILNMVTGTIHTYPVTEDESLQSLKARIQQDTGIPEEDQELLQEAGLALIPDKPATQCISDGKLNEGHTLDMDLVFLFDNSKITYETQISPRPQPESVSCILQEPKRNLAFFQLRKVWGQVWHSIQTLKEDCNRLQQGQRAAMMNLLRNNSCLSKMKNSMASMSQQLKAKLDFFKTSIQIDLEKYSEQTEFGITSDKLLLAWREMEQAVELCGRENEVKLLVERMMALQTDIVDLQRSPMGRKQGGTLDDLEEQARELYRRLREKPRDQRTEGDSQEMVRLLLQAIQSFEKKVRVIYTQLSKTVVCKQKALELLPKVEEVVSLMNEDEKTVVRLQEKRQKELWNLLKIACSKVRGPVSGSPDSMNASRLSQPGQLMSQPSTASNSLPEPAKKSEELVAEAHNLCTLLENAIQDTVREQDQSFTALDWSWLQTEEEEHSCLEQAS
As to conditions: at 0.1 µM.

Assay [9] concerns the target T3, Inhibitor of nuclear factor kappa-B kinase subunit beta (Homo sapiens). Conditions: at 1 µM.
Assay [10] has as its target T4, Inhibitor of nuclear factor kappa-B kinase subunit epsilon (Homo sapiens) (UniProt Q14164).
T4 sequence (whole entry): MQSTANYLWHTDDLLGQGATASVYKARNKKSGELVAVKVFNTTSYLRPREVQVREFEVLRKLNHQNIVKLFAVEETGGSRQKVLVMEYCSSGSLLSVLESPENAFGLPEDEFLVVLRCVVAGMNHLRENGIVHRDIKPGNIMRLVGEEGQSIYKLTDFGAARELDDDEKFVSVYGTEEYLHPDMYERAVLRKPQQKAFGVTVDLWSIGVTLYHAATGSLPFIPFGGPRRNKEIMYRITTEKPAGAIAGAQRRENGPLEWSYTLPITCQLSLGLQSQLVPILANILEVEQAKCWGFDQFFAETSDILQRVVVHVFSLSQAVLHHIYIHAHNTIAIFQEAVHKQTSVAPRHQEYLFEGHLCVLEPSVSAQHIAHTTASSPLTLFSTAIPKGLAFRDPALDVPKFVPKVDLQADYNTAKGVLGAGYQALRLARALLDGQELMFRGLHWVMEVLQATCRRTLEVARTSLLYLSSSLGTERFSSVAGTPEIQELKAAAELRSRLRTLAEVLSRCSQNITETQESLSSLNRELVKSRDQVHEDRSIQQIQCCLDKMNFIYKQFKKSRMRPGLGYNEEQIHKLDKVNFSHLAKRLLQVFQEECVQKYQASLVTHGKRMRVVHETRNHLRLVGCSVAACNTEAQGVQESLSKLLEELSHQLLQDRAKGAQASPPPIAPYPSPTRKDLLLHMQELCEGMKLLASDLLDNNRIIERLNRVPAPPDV
As to conditions: at 0.1 µM.

In assay [11] the target is T4, Inhibitor of nuclear factor kappa-B kinase subunit epsilon (Homo sapiens). As to conditions: at 1 µM.
Assay [12] addresses T5, Serine/threonine-protein kinase Nek1 (Homo sapiens) (UniProt Q96PY6).
T5 sequence (whole entry): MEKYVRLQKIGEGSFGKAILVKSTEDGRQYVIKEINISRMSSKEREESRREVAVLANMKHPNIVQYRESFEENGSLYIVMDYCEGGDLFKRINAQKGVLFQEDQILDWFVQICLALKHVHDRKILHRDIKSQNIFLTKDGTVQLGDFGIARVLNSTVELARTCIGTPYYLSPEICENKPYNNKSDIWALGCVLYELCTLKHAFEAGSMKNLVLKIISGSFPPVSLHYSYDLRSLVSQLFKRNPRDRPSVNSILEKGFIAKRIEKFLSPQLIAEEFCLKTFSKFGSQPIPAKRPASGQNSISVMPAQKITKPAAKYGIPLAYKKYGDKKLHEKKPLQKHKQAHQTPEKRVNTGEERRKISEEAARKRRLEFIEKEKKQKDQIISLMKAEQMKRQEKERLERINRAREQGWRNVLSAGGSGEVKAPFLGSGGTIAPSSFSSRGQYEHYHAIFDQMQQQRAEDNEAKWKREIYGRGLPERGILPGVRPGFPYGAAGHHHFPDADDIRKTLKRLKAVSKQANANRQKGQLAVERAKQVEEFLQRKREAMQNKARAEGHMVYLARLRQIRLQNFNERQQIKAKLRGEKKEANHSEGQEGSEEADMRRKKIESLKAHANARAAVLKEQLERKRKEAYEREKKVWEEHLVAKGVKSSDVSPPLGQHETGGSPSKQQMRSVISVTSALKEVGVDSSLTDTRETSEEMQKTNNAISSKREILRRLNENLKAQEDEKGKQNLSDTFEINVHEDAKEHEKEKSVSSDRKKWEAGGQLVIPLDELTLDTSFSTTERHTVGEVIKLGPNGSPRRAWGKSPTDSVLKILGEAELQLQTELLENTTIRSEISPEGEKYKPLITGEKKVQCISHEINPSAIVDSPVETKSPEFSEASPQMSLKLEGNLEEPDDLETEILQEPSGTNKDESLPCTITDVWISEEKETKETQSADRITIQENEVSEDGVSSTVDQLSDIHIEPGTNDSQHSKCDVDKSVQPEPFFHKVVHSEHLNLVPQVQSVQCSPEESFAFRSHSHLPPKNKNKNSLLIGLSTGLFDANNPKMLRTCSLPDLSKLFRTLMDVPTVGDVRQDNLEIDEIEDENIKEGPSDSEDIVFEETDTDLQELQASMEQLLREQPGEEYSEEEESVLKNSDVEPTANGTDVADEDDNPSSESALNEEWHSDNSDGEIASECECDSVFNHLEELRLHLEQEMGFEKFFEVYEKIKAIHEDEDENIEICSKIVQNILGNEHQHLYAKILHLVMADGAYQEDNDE
As to conditions: at 0.1 µM.

The target in assay [13] is T5, Serine/threonine-protein kinase Nek1 (Homo sapiens). As to conditions: at 1 µM.
For assay [14], the target named is T6, Serine/threonine-protein kinase Nek2 (Homo sapiens) (UniProt P51955).
T6 sequence (whole entry): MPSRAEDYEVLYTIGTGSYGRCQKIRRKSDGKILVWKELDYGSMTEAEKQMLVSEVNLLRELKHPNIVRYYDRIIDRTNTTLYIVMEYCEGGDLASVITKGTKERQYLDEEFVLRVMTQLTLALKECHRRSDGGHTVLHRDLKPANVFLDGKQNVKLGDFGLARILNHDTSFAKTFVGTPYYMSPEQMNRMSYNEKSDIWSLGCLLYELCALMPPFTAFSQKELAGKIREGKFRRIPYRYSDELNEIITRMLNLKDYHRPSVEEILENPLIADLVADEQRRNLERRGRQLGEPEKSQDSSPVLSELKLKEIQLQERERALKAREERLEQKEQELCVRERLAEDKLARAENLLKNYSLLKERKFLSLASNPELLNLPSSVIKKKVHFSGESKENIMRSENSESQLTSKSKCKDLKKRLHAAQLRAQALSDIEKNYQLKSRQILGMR
Conditions: at 0.1 µM.

Assay [15] addresses T6, Serine/threonine-protein kinase Nek2 (Homo sapiens). As to conditions: at 1 µM.
The target in assay [16] is Serine/threonine-protein kinase Nek6 (Homo sapiens) (UniProt Q9HC98). As to conditions: at 0.1 µM.
Assay [17] has the same target. As to conditions: at 1 µM.
Assay [18] concerns the target Serine/threonine-protein kinase Nek7 (Homo sapiens) (UniProt Q8TDX7). As to conditions: at 0.1 µM.
Assay [19] has the same target. Conditions: at 1 µM.
Assay [20] has as its target T7, Serine/threonine-protein kinase Nek9 (Homo sapiens) (UniProt Q8TD19).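 Also: reported value is the mean percent inhibition of NEK9.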
T7 sequence (whole entry): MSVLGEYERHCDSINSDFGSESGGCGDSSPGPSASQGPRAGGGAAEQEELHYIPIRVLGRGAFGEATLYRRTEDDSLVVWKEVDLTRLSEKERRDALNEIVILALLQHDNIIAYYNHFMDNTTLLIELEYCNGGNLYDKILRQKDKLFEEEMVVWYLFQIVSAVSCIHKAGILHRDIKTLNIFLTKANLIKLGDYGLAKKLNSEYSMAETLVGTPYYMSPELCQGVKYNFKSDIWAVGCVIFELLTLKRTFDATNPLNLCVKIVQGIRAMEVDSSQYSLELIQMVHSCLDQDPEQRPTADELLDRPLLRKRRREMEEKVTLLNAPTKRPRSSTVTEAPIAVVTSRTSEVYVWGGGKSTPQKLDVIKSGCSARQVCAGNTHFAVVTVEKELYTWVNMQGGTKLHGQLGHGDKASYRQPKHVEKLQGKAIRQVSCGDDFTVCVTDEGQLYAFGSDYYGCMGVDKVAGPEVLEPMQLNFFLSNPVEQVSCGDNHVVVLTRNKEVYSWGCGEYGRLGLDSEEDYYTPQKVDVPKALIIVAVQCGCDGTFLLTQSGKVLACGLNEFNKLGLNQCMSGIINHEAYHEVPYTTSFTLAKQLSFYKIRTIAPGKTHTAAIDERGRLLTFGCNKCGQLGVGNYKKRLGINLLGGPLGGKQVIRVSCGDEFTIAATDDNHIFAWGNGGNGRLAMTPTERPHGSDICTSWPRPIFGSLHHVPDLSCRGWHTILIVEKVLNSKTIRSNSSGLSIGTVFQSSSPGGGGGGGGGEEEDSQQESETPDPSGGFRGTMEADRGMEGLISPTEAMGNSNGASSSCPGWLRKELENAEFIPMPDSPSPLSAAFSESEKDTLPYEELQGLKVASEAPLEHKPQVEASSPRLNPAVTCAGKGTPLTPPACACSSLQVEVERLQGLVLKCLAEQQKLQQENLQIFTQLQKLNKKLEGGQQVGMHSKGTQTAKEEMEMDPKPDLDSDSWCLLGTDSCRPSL
As to conditions: at 0.1 µM.

Broadly, the inhibition is the drop in the measured response relative to a control, in per cent.

Serine/threonine-protein kinase Nek7 (Homo sapiens), sequence (Q8TDX7 whole entry, looked up): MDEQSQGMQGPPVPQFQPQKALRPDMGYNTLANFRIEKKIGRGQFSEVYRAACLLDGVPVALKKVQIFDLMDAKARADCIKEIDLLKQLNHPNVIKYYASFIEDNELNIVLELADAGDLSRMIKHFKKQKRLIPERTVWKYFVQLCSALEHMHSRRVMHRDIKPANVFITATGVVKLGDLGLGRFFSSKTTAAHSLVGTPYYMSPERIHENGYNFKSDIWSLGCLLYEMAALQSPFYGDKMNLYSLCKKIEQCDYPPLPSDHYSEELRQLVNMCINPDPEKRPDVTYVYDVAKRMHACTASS
Casein kinase II subunit alpha (Homo sapiens), sequence (P68400 whole entry, looked up): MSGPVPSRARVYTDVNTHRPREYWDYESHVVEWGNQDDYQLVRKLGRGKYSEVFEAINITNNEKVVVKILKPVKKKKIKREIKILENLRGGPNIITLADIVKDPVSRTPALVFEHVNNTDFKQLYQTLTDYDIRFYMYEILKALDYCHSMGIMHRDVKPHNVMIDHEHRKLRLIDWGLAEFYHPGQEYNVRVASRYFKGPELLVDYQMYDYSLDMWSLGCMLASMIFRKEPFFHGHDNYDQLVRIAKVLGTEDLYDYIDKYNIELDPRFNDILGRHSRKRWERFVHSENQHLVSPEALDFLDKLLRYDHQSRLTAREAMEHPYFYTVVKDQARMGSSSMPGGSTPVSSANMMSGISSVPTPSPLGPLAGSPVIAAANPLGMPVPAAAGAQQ
Serine/threonine-protein kinase Nek6 (Homo sapiens), sequence (Q9HC98 whole entry): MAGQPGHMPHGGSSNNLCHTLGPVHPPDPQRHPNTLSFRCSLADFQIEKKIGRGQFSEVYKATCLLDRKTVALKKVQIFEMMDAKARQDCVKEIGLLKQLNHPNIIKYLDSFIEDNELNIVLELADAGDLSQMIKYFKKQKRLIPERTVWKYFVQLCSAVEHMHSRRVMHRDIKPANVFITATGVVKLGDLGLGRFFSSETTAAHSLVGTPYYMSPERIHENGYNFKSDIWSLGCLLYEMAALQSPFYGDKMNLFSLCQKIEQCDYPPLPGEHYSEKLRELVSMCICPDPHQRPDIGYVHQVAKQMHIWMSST
Sphingosine kinase 1 (Homo sapiens), sequence (Q9NYA1 whole entry): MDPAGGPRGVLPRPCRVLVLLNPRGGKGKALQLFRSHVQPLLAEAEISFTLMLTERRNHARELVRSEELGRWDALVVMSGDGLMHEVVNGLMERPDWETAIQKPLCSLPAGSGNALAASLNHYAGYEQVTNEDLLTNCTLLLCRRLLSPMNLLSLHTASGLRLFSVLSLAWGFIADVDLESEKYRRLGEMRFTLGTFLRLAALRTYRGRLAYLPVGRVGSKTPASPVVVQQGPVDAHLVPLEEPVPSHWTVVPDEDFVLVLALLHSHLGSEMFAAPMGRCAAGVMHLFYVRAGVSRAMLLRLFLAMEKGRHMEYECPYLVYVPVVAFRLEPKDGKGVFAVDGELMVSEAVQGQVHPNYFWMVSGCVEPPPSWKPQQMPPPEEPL

With `CS(=O)(=O)CCNCc1ccoc1-c1ccc2ncnc(Nc3ccc(OCc4ccccc4)cc3)c2c1`, the inhibition in [1] came out at 5.32%; in [2] it was 1.37%; in assay [3], 1.07%; in [4], 2.14%; in assay [5], 1.94%; in assay [6], 1.95%. The inhibition in assay [7] was 8.23%; in [8], -1.24%; in assay [9], 0.42%; in [10], -0.44%; in assay [11] it was 0.42%; in assay [12], 0.71%. Also, the inhibition in assay [13] is 2.1%; in assay [14], 1.71%; in [15] it was 0.9%; in assay [16], 1.71%; in assay [17], 0.7%; in assay [18] it was 0.9%. The inhibition is 1.09% in assay [19] and -0.36% in assay [20].
